Data on 23 sequences can be found in the OligoGym collection.
Also: reference of the scale not given here.

The first experiment concerns the target SASH1. The experiment is described as follows: pooled miR-30 sensor sort-seq; sequence = guide strand. Particulars: shRNA.
In the case of TAACCTCTTAAACTTCACCGAC, the sensor-assay potency score (higher = more potent) was -0.612.

Turning to TAACTCTTGAGTCTGTTACTTT, the sensor-assay potency score (higher = more potent) was -0.488.

Consider TTGAGCTTGAGTGAGTCTGTGT, for which the sensor-assay potency score (higher = more potent) came out at 0.495.

With TAGCTTTCCGAGTCTTGCCGTT, the sensor-assay potency score (higher = more potent) is -0.384.

TTCAGGTACAATCTGAGGGGGC: the sensor-assay potency score (higher = more potent) was -0.224.

The sequence TTGACCATCATCATTAGCTGAA came in with a sensor-assay potency score (higher = more potent) of 0.388.

Take TATTTTTTAGACATTCTCTTTC: the sensor-assay potency score (higher = more potent) is -0.235.

For TTTTAGGTTAATCCGATCCAGG, the sensor-assay potency score (higher = more potent) is -1.32.

In turn, TAGATGAACTTGAACGTGCCGA returned a sensor-assay potency score (higher = more potent) of 0.105.

The sequence TTTCGTAGCATCCTGAGTCTCG gave a sensor-assay potency score (higher = more potent) of 0.799.

With TAGTTGTCAATTTCTGAGGTTC, the sensor-assay potency score (higher = more potent) is -0.0207.

A further experiment has as its target SASH3. Described as above. Particulars: shRNA.
As for TAGGGTTTTTAGACTGACCTGA, the sensor-assay potency score (higher = more potent) came out at 0.692.

Turning to TGACCATCTGTAATCAGCCTTG, the sensor-assay potency score (higher = more potent) is -0.932.

As to TTGGCAAAATCCTTGAAGCTGC, the sensor-assay potency score (higher = more potent) is -0.67.

For TAGTCCAGCAGCAGCTCGGCGG, the sensor-assay potency score (higher = more potent) was -1.4.

Turning to TTGAGCAGGAGGGTGGATGTGT, the sensor-assay potency score (higher = more potent) was -0.276.

In turn, TTGACCATCTGTAATCAGCCTT gave a sensor-assay potency score (higher = more potent) of 0.123.

With TAGCTTTTACCAAAGTTCCTGG, the sensor-assay potency score (higher = more potent) is -0.621.

Consider TGATCTGGATCACATCTCCTTT, for which the sensor-assay potency score (higher = more potent) was -1.14.

In the case of TTTTAGACTGACCTGAAACATT, the sensor-assay potency score (higher = more potent) is -1.36.

In the case of TTGAAGTCTTCCAGTGTCTGGT, the sensor-assay potency score (higher = more potent) came to 0.225.

Take ATCATCTTGCCCATCTTCCTGT: the sensor-assay potency score (higher = more potent) was -0.431.

As to TTCTGGAATGTTATCATCCAGA, the sensor-assay potency score (higher = more potent) is -1.05.
